Values joined by “and” are separate entries in the source; they are usually repeats but may differ in a detail not shown here. Equal values may be shown once. Records with an inconclusive call do not appear. Some compounds were tested as several samples or in several runs, with calls that do not always agree. Active and inactive are the calls of the source. How the source made its calls, unless noted: active means hit-call score of the fitted dose curve at least 0.9, where 1 is the maximum; inconclusive means response in the unintended direction; inactive means score below 0.9.
Key:
[1] = target: Cellular tumor antigen p53 (Homo sapiens) (UniProt P04637); experiment: TOX21_p53_BLA_p3_ratio: Tox21 HCT-116 p53 Agonism Beta-lactamase Assay, Ratio, Phase 3 (AID 2283596)
Chain of Cellular tumor antigen p53 (Homo sapiens) (P04637 whole entry, looked up): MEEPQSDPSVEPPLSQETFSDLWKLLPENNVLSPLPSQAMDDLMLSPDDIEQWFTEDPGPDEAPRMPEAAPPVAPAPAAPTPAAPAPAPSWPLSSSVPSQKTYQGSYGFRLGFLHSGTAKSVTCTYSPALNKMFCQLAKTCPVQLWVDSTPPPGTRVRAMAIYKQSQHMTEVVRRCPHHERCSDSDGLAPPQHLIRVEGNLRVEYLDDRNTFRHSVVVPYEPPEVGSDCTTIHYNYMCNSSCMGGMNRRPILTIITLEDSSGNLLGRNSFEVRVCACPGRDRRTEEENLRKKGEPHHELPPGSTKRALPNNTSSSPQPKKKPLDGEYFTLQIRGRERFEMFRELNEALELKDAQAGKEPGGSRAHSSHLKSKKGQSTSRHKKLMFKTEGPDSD
Procedure, shortened: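 HCT116 p53-bla cells (4000/well) given compound in DMSO (217-fold dilution) after 5 h, incubated 16 h at 37C. CCF4-AM substrate 2 h at room temperature; 460/530 nm emission ratio, gain fitted against DMSO.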

[2] = TOX21_p53_BLA_p4_viability: Viability Assessment in the Tox21 HCT-116 p53 Agonism Beta-lactamase Assay, Phase 4 (AID 2283597);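 further: hits lower the luminescence signal meaning cytotoxicity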
Procedure, shortened: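 HCT116 p53-bla cells (4000/well) rested 5 h at 37C, then received compounds in DMSO (217-fold dilution) for 16 h at 37C, 5% CO2. CellTiter-Glo was added after the CCF4-AM read, and luminescence was read after 30 min at room temperature.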

[3] = target: Cellular tumor antigen p53 (Homo sapiens) (UniProt P04637); experiment: TOX21_p53_BLA_p5_ratio: Tox21 HCT-116 p53 Agonism Beta-lactamase Assay, Ratio, Phase 5 (AID 2283599)
Procedure, shortened: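 Beta-lactamase reporter ratio (blue 460 nm over green 530 nm, 405 nm excitation) after 2 h CCF4-AM loading, in HCT-116 cells exposed 16 h at 37 C to compounds pinned at 217-fold dilution. Increases relative to DMSO baseline scored.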

[4] = target: Cellular tumor antigen p53 (Homo sapiens) (UniProt P04637); experiment: TOX21_p53_BLA_p4_ratio: Tox21 HCT-116 p53 Agonism Beta-lactamase Assay, Ratio, Phase 4 (AID 2283601)
Procedure, shortened: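 Signal is the blue/green (460nm/530nm) ratio of cleaved versus uncleaved CCF4-AM substrate, read after 2 h substrate loading. Cells were HCT116 carrying the p53-responsive beta-lactamase reporter, dosed 16 h at 37C, 5% CO2; CellTiter-Glo measured in parallel.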

[5] = target: Cellular tumor antigen p53 (Homo sapiens) (UniProt P04637); experiment: TOX21_p53_BLA_p2_ratio: Tox21 HCT-116 p53 Agonism Beta-lactamase Assay, Ratio, Phase 2 (AID 2283592)
Procedure, shortened: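 HCT116 cells carrying a p53-responsive beta-lactamase reporter were plated, incubated 5 h at 37C, then dosed with compounds in DMSO (217-fold dilution) for 16 h. CCF4-AM substrate was added for 2 h at room temperature; the 460/530 nm emission ratio gave gain-of-signal activity relative to DMSO.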

THRB (gene 7068) [6] = target: THRB (gene 7068) (UniProt P10828); experiment: TOX21_TRB_BLA_Antagonist_Followup_ratio: Tox21 Thyroid Hormone Receptor beta Antagonism Beta-lactamase (BLA) Follow-Up Assay, Ratio (AID 2283958)
Chain of THRB (gene 7068) (P10828 whole entry, looked up, the tested form may be a part): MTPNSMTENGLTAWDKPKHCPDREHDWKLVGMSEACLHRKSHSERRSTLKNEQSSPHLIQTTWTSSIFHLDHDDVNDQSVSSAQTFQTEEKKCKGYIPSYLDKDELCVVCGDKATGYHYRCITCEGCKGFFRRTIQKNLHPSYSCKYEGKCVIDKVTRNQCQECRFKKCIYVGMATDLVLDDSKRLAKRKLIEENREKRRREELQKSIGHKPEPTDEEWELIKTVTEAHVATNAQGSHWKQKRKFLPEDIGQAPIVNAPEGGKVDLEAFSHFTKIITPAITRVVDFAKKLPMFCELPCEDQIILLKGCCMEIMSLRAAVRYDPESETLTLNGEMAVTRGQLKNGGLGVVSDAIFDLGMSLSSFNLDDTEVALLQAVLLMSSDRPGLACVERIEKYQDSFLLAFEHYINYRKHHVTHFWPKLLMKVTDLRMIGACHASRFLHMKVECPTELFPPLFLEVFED
Procedure, shortened: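 HEK293T TRb-bla (GAL4 DBD + hTRβ LBD), 2% cs-FBS phenol red-free DMEM, 5 h attach; cpds 11-pt triplicate, 18 h 37C; CCF4-AM 2 h RT; 460/530 ratio vs DMSO; CellTiter-Glo viability same wells.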

[7] = TOX21_TRB_BLA_Antagonist_Followup_viability: Viability Assessment in the Tox21 Thyroid Hormone Receptor beta Antagonism Beta-lactamase (BLA) Follow-Up Assay (AID 2283961)
Procedure, shortened: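 HEK293T cells stably expressing GAL4-DBD/human TRβ-LBD with UAS-bla reporter, 3,000 cells/well in phenol red-free DMEM, 2% charcoal-stripped FBS. Compounds at 11 concentrations in triplicate, 18 h at 37C/5% CO2; viability by CellTiter-Glo luminescence after 30 min at room temperature.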

[8] = target: Retinoic acid receptor RXR-alpha (Homo sapiens) (UniProt P19793); experiment: TOX21_TR_RXR_BLA_Antagonist_Followup_ratio: Tox21 Thyroid Hormone Receptor beta Retinoid X Receptor alpha (RXRa) Antagonism Beta-lactamase (BLA) Follow-Up Assay, Ratio (AID 2283972)
Chain of Retinoic acid receptor RXR-alpha (Homo sapiens) (P19793 whole entry, looked up): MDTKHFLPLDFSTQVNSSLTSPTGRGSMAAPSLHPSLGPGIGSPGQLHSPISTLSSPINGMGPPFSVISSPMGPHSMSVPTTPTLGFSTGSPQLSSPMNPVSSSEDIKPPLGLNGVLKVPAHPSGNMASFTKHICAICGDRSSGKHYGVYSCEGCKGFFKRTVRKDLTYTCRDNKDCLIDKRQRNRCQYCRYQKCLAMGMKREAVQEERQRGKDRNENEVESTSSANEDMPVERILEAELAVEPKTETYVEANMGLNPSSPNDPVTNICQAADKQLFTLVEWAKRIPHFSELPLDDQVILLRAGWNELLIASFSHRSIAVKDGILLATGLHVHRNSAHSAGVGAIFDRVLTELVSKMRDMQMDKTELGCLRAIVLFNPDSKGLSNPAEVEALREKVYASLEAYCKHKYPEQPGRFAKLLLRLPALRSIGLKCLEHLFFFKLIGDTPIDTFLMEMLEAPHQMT
Procedure, shortened: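 RXRa-UAS-bla HEK293T cells in phenol red-free DMEM with 2% charcoal-stripped FBS; compounds at 11 concentrations in triplicate, 16 h at 37C. LiveBLAzer FRET-B/CCF4-AM substrate 2 h at room temperature; read as 460:530 nm ratio versus DMSO.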

[9] = TOX21_TR_RXR_BLA_Antagonist_Followup_viability: Viability Assessment in the Tox21 Thyroid Hormone Receptor beta Retinoid X Receptor alpha (RXRa) Antagonism Beta-lactamase (BLA) Follow-Up Assay (AID 2283979)
Procedure, shortened: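 Follow-up compounds (11 concentrations, triplicate) were incubated 16 h at 37C/5% CO2 with HEK293T RXRa-bla cells seeded at 2,500/well in charcoal-stripped-serum medium. ATP content by CellTiter-Glo luminescence gave viability; curves fitted in both directions against DMSO.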

[10] = TOX21_p53_BLA_p5_viability: Viability Assessment in the Tox21 HCT-116 p53 Agonism Beta-lactamase Assay, Phase 5 (AID 2283600)
Procedure, shortened: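 Cells were plated at 4000/well, rested 5 h at 37C, then given compounds in DMSO (217-fold dilution) for 16 h at 37C, 5% CO2. Following the CCF4-AM beta-lactamase read, CellTiter-Glo was added and luminescence was read after 30 min at room temperature.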

[11] = TOX21_p53_BLA_p3_viability: Viability Assessment in the Tox21 HCT-116 p53 Agonism Beta-lactamase Assay, Phase 3 (AID 2283593);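 further: cells exposed to compound for 16 h before reading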
Procedure, shortened: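 Cellular ATP was quantified by CellTiter-Glo luminescence, read after 30 min at room temperature. Beforehand, HCT116 cells (4000/well) received compound 5 h post-seeding, 217-fold diluted from DMSO, then incubated 16 h at 37C.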

THRB (gene 7068) [12] = target: THRB (gene 7068) (UniProt P10828); experiment: TOX21_TRB_COA_Antagonist_Followup_ratio: Tox21 Thyroid Hormone Receptor beta Antagonism through Coactivator Recruitment Follow-Up Assay, Ratio (AID 2283967)
Procedure, shortened: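 Test compound was incubated with 5.0 nM GST-TRβ LBD in 0.10% BSA. Then 200 nM fluorescein-SRC-2 peptide and 2 nM terbium anti-GST antibody were added. TR-FRET (520:495 nm) was measured and normalized to DMSO and T3 controls.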

[13] = CCTE_Harrill_HTTr_Viability_MCF7: CCTE's 6-hour Cell Viability Assessment for the High-Throughput Transcriptomics (HTTr) Platform, in MCF-7 cells cultured in DMEM + 10% fetal bovine serum, Harrill Lab (AID 2284010; active means hit-call score of the fitted dose curve at least 0.9, where 1 is the maximum; inactive means score below 0.9)
Procedure, shortened: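 Cells were dosed with chemicals in an eight-point dilution series, imaged 6 hours later for propidium iodide uptake, and the endpoint was analyzed by bidirectional fitting against DMSO as negative control.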

[14] = CCTE_Harrill_HTTr_Apoptosis_MCF7: CCTE's 6-hour Apoptosis Assessment for the High-Throughput Transcriptomics (HTTr) Platform, in MCF-7 cells cultured in DMEM + 10% fetal bovine serum, Harrill Lab (AID 2284011; active means hit-call score of the fitted dose curve at least 0.9, where 1 is the maximum; inactive means score below 0.9)
Procedure, shortened: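 MCF-7 cells in DMEM + 10% fetal bovine serum were exposed to chemicals for 6 hours over an eight-point dilution series. Caspase-3/7 activation was imaged by high content imaging with CellEvent Caspase 3/7 Green; bidirectional fitting used DMSO as baseline.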

[15] = CCTE_Harrill_HTTr_CellCount_MCF7: CCTE's Cell Proliferation Assessment for the High-Throughput Transcriptomics (HTTr) Platform, Harrill Lab (AID 2284012);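 further: count of Hoechst-stained nuclei per well by high-content imaging in MCF-7 cells; cells exposed to compound for six hours; intended direction is loss of nuclei count meaning fewer cells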
Procedure, shortened: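 Chemicals in eight-point dilution series are added to MCF-7 cells for six hours, nuclei are stained with Hoechst and imaged, and per-well nuclei counts are fitted in both directions relative to DMSO controls.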

Measured: AC50

O=Cc1cccc([N+](=O)[O-])c1
inactive: [1] | [2] | [3] | [4]

NC(=O)CC[C@@H]1NC(=O)[C@H](Cc2ccccc2)NC(=O)[C@H](Cc2ccc(O)cc2)NC(=O)CCSSC[C@@H](C(=O)N2CCC[C@H]2C(=O)N[C@@H](CCCN=C(N)N)C(=O)NCC(N)=O)NC(=O)[C@H](CC(N)=O)NC1=O
inactive: [5] | [1] | [3] | [4]

Nc1ccc2cc3ccc(N)cc3nc2c1
active: [5] 968 nM and 3.15 µM | [1] 2.62 µM and 5.87 µM | [3] 2.96 µM and 4.81 µM | [4] 1.64 µM and 3.71 µM | THRB (gene 7068) [6] 32.4 µM and 28.8 µM | [7] 19.5 µM | [8] 17.5 µM and 7.59 µM
inactive: [7] | [9]

CN(C)CCN(Cc1cccs1)c1ccccn1
inactive: [5] | [1] | [3] | [4]

COc1cc2c3cc1Oc1cc(ccc1O)C[C@@H]1c4c(cc(OC)c(O)c4Oc4ccc(cc4)C[C@@H]3N(C)CC2)CC[N+]1(C)C
inactive: [5] | [1] | [3] | [10] | [4]

CC(NNC(=O)c1ccccc1)c1ccccc1 (stereo not drawn)
inactive: [5] | [1] | [2] | [4]

CCOc1ccc(NC(=S)Nc2ccc(OCC)cc2)cc1
inactive: [1] | [2] | [4]

CCCCCCCCCCCCCCCCCCOP(=O)([O-])OC1CC[N+](C)(C)CC1
inactive: [5] | [11] | [3] | [4]

NC(=O)C1c2ccccc2CCc2ccccc21
inactive: [11] | [3]

O=C(NCCN1CCOCC1)c1ccc(Cl)cc1
inactive: [5] | [1] | [2] | [3] | [10] | [4]

CNS(=O)(=O)CCc1ccc2[nH]cc(C3CCN(C)CC3)c2c1
inactive: [2] | [10] | [4]

C[C@@H]1O[C@@H]1P(=O)(O)O
inactive: [5] | [1] | [2] | [3] | [10] | [4]

Cc1ccc(/C(=C\CN2CCCC2)c2cccc(/C=C/C(=O)O)n2)cc1
inactive: [11] | [2] | [4]

COc1cc([C@@H]2c3cc4c(cc3[C@H](O)[C@H]3COC(=O)[C@H]23)OCO4)cc(OC)c1OC
inactive: [5] | [1] | [2] | [3] | [4] | THRB (gene 7068) [12] | [8] | [9]
active: THRB (gene 7068) [6] 27.3 nM

OC[C@@H](O)C(O)[C@@H](O)CO (stereo partly drawn)
inactive: [5] | [3] | [10]

COc1c(N2C[C@@H]3CCCN[C@@H]3C2)c(F)cc2c(=O)c(C(=O)O)cn(C3CC3)c12
inactive: [5] | [1] | [3] | [4]

COc1ccccc1N1CCN(CCCNc2cc(=O)n(C)c(=O)n2C)CC1
inactive: [5] | [1] | [2] | [10] | [4]

CCCCCCCCN
inactive: [5] | [3] | [10]

Cc1cnc(C(=O)NCCc2ccc(S(=O)(=O)NC(=O)NC3CCCCC3)cc2)cn1
inactive: [5] | [1] | [2] | [3] | [10] | [4] | [13] | [14] | [15]

O=C[C@H](O)[C@@H](O)[C@H](O)[C@H](O)CO
inactive: [5] | [1] | [2] | [10] | [4]

CCCCCCCCCCC[C@@H](C[C@@H]1OC(=O)[C@H]1CCCCCC)OC(=O)[C@H](CC(C)C)NC=O
inactive: [5] | [1] | [2] | [3] | [4]

C=CS(=O)(=O)O
inactive: [5] | [2] | [3] | [10] | [4]

NC(=O)c1ncn([C@@H]2O[C@H](CO)[C@@H](O)[C@H]2O)n1
active: [5] 32.2 µM and 20.3 µM | [1] 17 µM | [3] 45.7 µM | [4] 15.6 µM
inactive: [3]

CC(=O)c1ccc2c(c1)N(CCCN1CCN(CCO)CC1)c1ccccc1S2
inactive: [11] | [1] | [10]
active: [2] 31.6 µM

C=CC[N+]1([C@H]2C[C@H]3[C@@H]4CC[C@H]5C[C@H](OC(C)=O)[C@@H](N6CCCCC6)C[C@]5(C)[C@H]4CC[C@]3(C)[C@H]2OC(=O)CC)CCCCC1
inactive: [1] | [2] | [10] | [4]

Source: PubChem BioAssay (EPA / NIEHS)
